TbPYK inhibitor: qHTS of Trypanosoma Brucei Inhibitors; TbPYK enzyme, Kinase-Glo Plus ATP luminescence, 45 min; 410,000 tested, 0.12% active; pyruvate kinase (Trypanosoma brucei), Q57TT1; Potency, µM (series often up to 76.8 µM), for inactives: top-dose activity, negative = inhibition, most hits filed as inhibitors; AID 624173, 2012; also: nearly all actives have a fitted effect of over 50% in size
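Quantitative HTS: titrated library compounds versus trypanosomal pyruvate kinase in TEA buffer (pH 7.2) containing KCl, MgCl2, BSA and Tween-20. Reactions were initiated with ADP, 130 uM final. Kinase-Glo Plus luminescence was read after 45 min at RT.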
Sm TGR inh: qHTS Assay for the Inhibitors of Schistosoma Mansoni Peroxiredoxins | Schistosoma mansoni thioredoxin glutathione reductase (TGR), Q962Y6 | purified TGR, DTNB reduction, TNB absorbance 405 nm | Potency, µM (top dose mostly 114 µM), for the others: top-dose activity change, negative = inhibition, actives largely listed as inhibitors | 360,000 tested, 3% active; also: nearly all actives have a fitted effect of over 60% in size
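Kinetic colorimetric format: TGR-catalysed, NADPH-driven DTNB reduction monitored via TNB absorbance. Enzyme dispensed at 20 nM; compound exposure 15 min at room temperature before reaction start.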
RE007 growth inh: qHTS Assay for Inhibitors of the HIV-1 protein Vpr; Potency, µM (top dose mostly 92.2 µM), inactives show at the top dose activity change, negative = less growth, usual class: inhibitors; 360,000 tested, 0.21% active; S. pombe RE007 Vpr strain, BacTiter-Glo ATP luminescence, 24 h; active = well fitted falling curve with a large enough effect; inconclusive = small, poorly fitted or top-dose-only effect; inactive = no such curve, though single readings can be large or run the other way; also: nearly all actives have a fitted effect of over 50% in size
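Fission yeast strain RE007, carrying one chromosomally integrated HIV-1 vpr copy, was seeded at OD 0.01 in PMG+AL medium with 23 nL pinned compound. After 24 h at 30 °C and 99% humidity, viability was read by BacTiter-Glo luminescence.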
FMDV inh: High Throughput Screening for Foot and Mouth Disease Virus Antivirals; FMDV antiviral cell-based qHTS; 410,000 tested, 1.2% active; Potency, µM (top dose mostly 57.9 µM), for the others: top-dose activity change, negative = inhibition, hits mostly inhibitors; AID 1159524, 2015; calls by dose curve; tested in HEK293T cells; also: read-out not given here; nearly all actives have a fitted effect of over 45% in size
Numbers without * were called inactive; ? = inconclusive; . = no result shown; ! = not confirmed by another sample. This is a sample that favours compounds with a hit; in the whole collection about 3.7% have one here. Unless noted, calls follow the shape of the dose curve; as a rule, active = well fitted curve in the direction sought with a large enough effect; inconclusive = small, poorly fitted or top-dose-only effect, or another doubt; inactive = no such curve, though single readings can be large; an effect the other way counts as inactive or inconclusive. % is scaled to controls: 0 for no effect and ±100 for the full control effect; potency is read from the fitted curve at half-maximal effect.

SMILES | TbPYK inhibitor | Sm TGR inh | RE007 growth inh | FMDV inh
Clc1ccc(C2=Nn3c(nnc3-c3cccs3)SC2)cc1 | -21% | 79µM* | -7% | -24%
COc1cc(C2C(C(C)=O)=C(O)C(=O)N2CCN2CCOCC2)ccc1O (stereo not drawn) | 0% | -6% | 4% | 0%
CC(C)C[C@@H]1NC(=O)[C@H](CCCN)NC(=O)[C@H](C(C)C)NC(=O)[C@@H]2CCCN2C(=O)[C@@H](Cc2ccccc2)NC(=O)[C@H](CC(C)C)NC(=O)[C@H](CCCN)NC(=O)[C@H](C(C)C)NC(=O)[C@@H]2CCCN2C(=O)[C@@H](Cc2ccccc2)NC1=O | . | . | . | 6.3µM*
COCc1c(C(=O)N2CCN(C)CC2)cnn1-c1ncc2c(n1)-c1ccccc1CCC2 | . | . | . | -10%
COc1cc(C(=O)Nc2nc(-c3cc(C)ccc3C)c(C)s2)ccc1OCC(=O)Nc1ccc(F)cc1 | -7% | -2% | . | ?
COc1ccc(NC(=O)CC(c2ccccc2)c2ccco2)cc1 (stereo not drawn) | -10% | 40µM* | 18% | 29%
O=C(/C=C/c1ccco1)Nc1ccc(Cl)c(S(=O)(=O)N2CCOCC2)c1 | -2% | 8.9µM* | 5% | 22µM*
Cc1nc(S(=O)(=O)c2ccc(Cl)cc2Cl)nc2c1CCC2 | -3% | 25µM* | -11% | 15%
CCOc1ccc(CCNC(=O)Cn2nc(CC)n3c(cc4c(OC)cccc43)c2=O)cc1OCC | -1% | 11% | . | -10%
O=C(/C=C/c1ccco1)Nc1ccccc1C(=O)O | ? | 18µM* | -10% | -37%
CC(=O)CC/C=C(\C)CC/C=C(/C)CC/C=C(\C)CCC=C(C)C | 1% | . | . | .
COc1cc(OC)cc(-c2cc3nc(C)c(CCC(=O)NC(C)CCc4ccco4)c(C)n3n2)c1 (stereo not drawn) | 0% | -1% | 13% | ?
CCCCCCCCCn1c2c(c(=N)c3c1CCC3)CCC2 | -2% | ? | ? | 5.6µM*
Cc1nc2cc(-c3ccccc3)nn2c(C)c1CCC(=O)N1CCN(c2ccc(F)cc2)CC1 | 0% | 5% | . | -19%
COc1ccc(C2=NS(=O)(=O)N(C)C(C(=O)N3CCc4ccccc4C3)=C2)cc1OC | -4% | -12% | -3% | 28µM*
Cc1occc1C(=O)NCCc1ccc(Cl)cc1 | -2% | 22µM* | -11% | 45%
Cc1ccc(S[C@@H](CCN2CC[C@H](C)CCC2=O)c2ccccc2)cc1 | -10% | 0% | 20% | -9%
O=C(COC(=O)c1nc(Cl)c(Cl)c(Cl)c1Cl)c1ccc[nH]1 | -3% | 20µM* | -27% | -12%
CN(Cc1ccccc1F)c1nc(-c2cccnc2)nc2ccccc12 | 9% | 0% | 32% | ?
C=CCN1C(=O)/C(=C\c2ccco2)C(C(=O)OC)=C1C | -3% | 40µM* | -15% | -4%
CCn1c(C)cc(/C=C2\NC(=O)N(CC(=O)Nc3cccc(C)c3)C2=O)c1C | 0% | -33% | -4% | 22%
COc1ccc(Cl)cc1C(Nc1cccnc1)c1ccc2cccnc2c1O (stereo not drawn) | 145% | 0.1µM* | ? | -20%
O=C(COc1ccc(Cl)cc1Cl)Nc1ccccn1 | ? | 3% | ? | 1.6µM*
COc1cnc(-c2ccccn2)nc1Oc1ccc(Cl)c2ccccc12 | -5% | 11% | 19% | 3.2µM*
CCC1Oc2ccc(C)cc2N(CC(=O)N(Cc2ccc(C)o2)C2CCCC2)C1=O (stereo not drawn) | ? | 0% | -6% | 22µM*
SMILES | TbPYK inhibitor | Sm TGR inh | RE007 growth inh | FMDV inh
C[C@H]1OC(=O)CC[C@@H]2[C@]1(C)CCC1[C@@]2(C)CC[C@@]2(C)C3CC(C)(C)CC[C@]3(CO)CC[C@]12C (stereo partly drawn) | . | . | . | -13%
CCCCCCCn1c2c(c(=N)c3c1CCC3)CCCC2 | -3% | . | ? | 3.2µM*
COc1ccccc1C1CN(Cc2cccnc2)Cc2ccccc2O1 (stereo not drawn) | . | . | . | -10%
Cc1nc(SCC(=O)N(C)Cc2ccco2)c2c(C)c(C)sc2n1 | -14% | 45µM* | -2% | ?
COc1cccc(CN2CCCC(c3nc(-c4ccncc4)ncc3-c3ccccc3C)C2)c1O (stereo not drawn) | . | . | . | -12%
O=[N+]([O-])c1ccc(/C=N/n2cnc3ccccc32)s1 | -6% | -20% | 10µM* | -7%
COc1ccccc1C1C(C(=O)c2cc3ccccc3o2)=C(O)C(=O)N1CCN1CCOCC1 (stereo not drawn) | -7% | 40µM* | -11% | 22%
c1ccc(N2CC3CCc4ccccc4C3=N2)cc1 (stereo not drawn) | 0% | 45µM* | -4% | -2%
Cc1ccc2c(Sc3ccccc3)c(C(=O)NCc3ccccc3F)[nH]c2c1 | -2% | 6% | . | 36%
Cc1ccccc1OCC(=O)Nc1ccc(N2CCN(C(=O)c3ccco3)CC2)cc1 | 0% | -12% | ? | 28µM*
COCC1CCCN(C(=O)c2cc(COc3ccc(C(C)=O)cc3)on2)C1 (stereo not drawn) | 2% | . | -11% | 7%
CC(C(=O)O)N1C(=O)/C(=C/C=C/c2ccco2)SC1=S (stereo not drawn) | -8% | 7.1µM* | 11% | 5%
CCN1C(=O)S/C(=C/c2ccc(Oc3ccc([N+](=O)[O-])cn3)c(OC)c2)C1=O | 1% | 1% | -10% | -17%
Cc1c(Cl)cccc1NC(CC(=O)c1ccccc1)C(=O)O (stereo not drawn) | ? | 1µM* | 1% | 26%
COc1cc(CNc2nc(C)c(-c3ccn(CC4CCCN(C)C4)n3)s2)ccc1F (stereo not drawn) | . | . | . | 0%
Cc1ncc2c(c1CNC(=O)c1cncs1)CCN(C(=O)c1cc(F)c(F)cc1F)C2 | . | . | . | -4%
CCCN1C(=O)/C(=c2\sc3nc(=O)c(Cc4ccc(C)cc4)nn3c2=O)c2ccccc21 | ? | . | -1% | -12%
O=C(NC1CCCCCC1)c1ccc(CS(=O)c2cccc(Cl)c2)o1 (stereo not drawn) | 2% | ? | . | 10%
CCCCNC(=O)N1CCN(c2ccnc3cc(Cl)ccc23)CC1 | -16% | 4% | 1% | 32µM*
COc1ccccc1S(=O)Cc1ccc(C(=O)NC2CCCC2)o1 (stereo not drawn) | -25% | -7% | 3% | -18%
CC1(C)CC2(CC(c3ccccc3F)c3ccc(O)c(O)c3O2)NC(=S)N1 (stereo not drawn) | ? | 1.1µM* | -16% | -18%
COc1ccc(OC(=O)c2nc(SCc3ccccc3C)ncc2Cl)cc1 | 5% | 5% | . | -28%
Cc1ccccc1Nc1nc(N)nc(CSc2nc3ccccc3c(=O)n2C)n1 | -6% | 1% | 12% | 16µM*
COc1ccccc1-c1nc(S(=O)(=O)c2ccccc2)c(N2CCCCC2)o1 | 2% | 0.79µM* | 1% | 9%
